This is part of a sample that, as a whole, favours compounds with a hit. Of some 83,000 tested, about 20% had one in any assay.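 Percent growth is the endpoint: 0 to 100 indicates growth inhibition (40 means 60% inhibition), 0 means no net growth, and negative values indicate cell death.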 Unmarked numbers belong to inactive results. The source made the active and inactive calls. The calls were made as follows: active = growth percent below 10; inactive = the rest.
How the values were obtained:
Test in all cases: NCI-60 one-dose screen, 48 h (100 = growth as untreated, 0 = no growth, -100 = all killed)
Details in all cases: 10 µM unless noted
T-47D breast = system: T-47D breast
BT-549 breast = system: BT-549 breast
MDA-MB-435 melanoma = system: MDA-MB-435 melanoma
SW-620 colon = system: SW-620 colon
MCF7 breast = system: MCF7 breast
HCT-116 colon = system: HCT-116 colon
HCC-2998 colon = system: HCC-2998 colon
KM12 colon = system: KM12 colon

| SMILES | growth (T-47D breast) | growth (BT-549 breast) | growth (MDA-MB-435 melanoma) | growth (SW-620 colon) | growth (MCF7 breast) | growth (HCT-116 colon) | growth (HCC-2998 colon) | growth (KM12 colon) |
| --- | --- | --- | --- | --- | --- | --- | --- | --- |
| CC(=O)c1ccc(NS(=O)(=O)c2cccc(C(=O)Nc3ccc(Br)cc3)c2)cc1 | 30.6% [25 µM] | 48.3% [25 µM] | 53.4% [25 µM] | 75.6% [25 µM] | 60.8% [25 µM] | 48.4% [25 µM] | 79.8% [25 µM] | 58.2% [25 µM] |
| CC1(C)CC(O)CCCCCCOc2c(CN)cccc2NC(=O)c2nc(cnc2N)-c2ccc(cc2)S1(=O)=O (configuration not stated) | 66.2% | 28.2% | 20% | -6.55% (active) | -16% (active) | -63.6% (active) | 28.6% | -10.7% (active) |
| CC(=O)Nc1ccc(-c2ccc3c(c2)NC(=O)/C3=C\c2ccc[nH]2)cc1 | 37.5% | 83.5% | 90.6% | 96.4% | 9.83% (active) | 104% | 104% | 45.4% |
| COc1cc2oc(-c3cccc(C(=O)Nc4ccc(Cl)cc4)c3)cc(=O)c2c(O)c1OC | 47.2% | 60.1% | 61% | 73.6% | 80.9% | 39.9% | 96.5% | 62% |
| Cc1nc2sccn2c1-c1cn2ccsc2n1 | -4.14% (active) | 80.2% | 95.9% | 96.9% | -39.1% (active) | 88.3% | 50.2% | 64.1% |
| C=C1C(=O)O[C@H]2[C@H]1CC/C(COC(=O)NCC(C)c1ccc(CC(C)C)cc1)=C\CC[C@@]1(C)O[C@@H]21 (some centres not stated) | -50% (active) | -42.4% (active) | -88.7% (active) | -58.7% (active) | 13.7% | -83% (active) | 59.5% | -3.31% (active) |
| CCCCCC(=O)Oc1ccc(/C(=C(\C)c2ccccc2)c2ccc(OCCN3CCCCC3)cc2)cc1 | 37.3% | 78.4% | 85.9% | 87.9% | 27.7% | 56.6% | 79.1% | 71.6% |
| O=C1Nc2ccc(F)cc2/C1=C\c1c(-c2ccccc2)nc2ccccn12 | 61.8% | 65.9% | -10.1% (active) | 49.8% | 61.3% | 63.8% | 93.3% | 45.7% |
| C=C1C(=O)O[C@H]2[C@H]1CC/C(COC(=O)NCc1c[nH]c3ccc(Br)cc13)=C\CC[C@@]1(C)O[C@@H]21 | -68% (active) | -52.3% (active) | -56.5% (active) | -71.3% (active) | 16.6% | -83.1% (active) | 53.3% | 19.5% |
| O=[N+]([O-])c1cc(Br)c2cccc3c2c1CC3 | 101% | 114% | 113% | 107% | 89% | 106% | 103% | 109% |
| C=C1C(=O)O[C@H]2[C@H]1CC/C(COC(=O)NCc1c[nH]c3ccc(F)cc13)=C\CC[C@@]1(C)O[C@@H]21 | -58.3% (active) | -51.6% (active) | -63.5% (active) | -72.4% (active) | 22.4% | -86.7% (active) | 68.3% | 33.5% |
| COc1ccc(/C=C2\Oc3cc(OCCCN4CCCCC4)ccc3C2=O)cc1OC | 97.8% | 83.9% | 100% | 85% | 85.9% | 76% | 108% | 93.6% |
| CCOC(=O)c1cc(C(=O)c2ccc(Br)cc2)n2ccc(/C=C/c3cc[n+](CC(=O)c4ccc(OC)cc4)cc3)cc12 | 90.1% | 109% | 101% | 48.6% | -9.87% (active) | 37.7% | 95.1% | 99.2% |
| COc1cc2c(c(OC)c1OC)-c1ccc(NNC(=S)N(Cc3cccc(C[N+](Cc4cccc(CNC56CC7CC(CC(C7)C5)C6)c4)(Cc4cccc(CNC56CC7CC(CC(C7)C5)C6)c4)Cc4cccc(CN(C(=S)NNc5ccc6c(cc5=O)[C@@H](NC(C)=O)CCc5cc(OC)c(OC)c(OC)c5-6)C56CC7CC(CC(C7)C5)C6)c4)c3)C34CC5CC(CC(C5)C3)C4)c(=O)cc1[C@@H](NC(C)=O)CC2 (some centres not stated) | 51.8% | -4.6% (active) | -9.46% (active) | 3.6% (active) | -24.6% (active) | -54.6% (active) | -58.4% (active) | 4.25% (active) |
| NS(=O)(=O)c1ccc(CCn2c(SCC(=O)c3ccc(Cl)cc3)nc3ccccc3c2=O)cc1 | 95.3% | 99% | 102% | 103% | 91.8% | 97% | 87.7% | 102% |
| Cn1c(N2NC(=O)C(N=Nc3ccc(S(N)(=O)=O)cc3)C2=O)nc(-c2ccco2)c(C#N)c1=O (configuration not stated) | 72.2% | 109% | 119% | 51.9% | 68% | 76.4% | 51.1% | 85.5% |
| Cc1ccc(S(=O)(=O)Nn2c3c(cc(-c4nc5ccccc5s4)c2=O)CCCCCC3)cc1 | 96.4% | 109% | 103% | 99.6% | 91.3% | 98% | 115% | 101% |
| O=C(O)c1ccc(-c2nn(-c3ccc(C(F)(F)F)cc3)cc2CNc2ccc(Oc3ccccc3)cc2)cc1 | 65% | 90.6% | 87.5% | 93.9% | 70.3% | 60.8% | 115% | 59.5% |
| C#CCNC(=O)[C@H](Cc1ccccc1)NC(=O)[C@]12CC[C@@H](C(=C)C)[C@@H]1[C@H]1CC[C@@H]3[C@@]4(C)CCC(=O)C(C)(C)[C@@H]4CC[C@@]3(C)[C@]1(C)CC2 | 49.8% | 104% | 85% | 64.8% | 56% | 35.3% | 80.8% | 61.5% |
| CCCCCCNC(=O)Nc1ccc2cc3ccc(NC(=O)NCCCCCC)cc3nc2c1 | -24.8% (active) | 89.4% | -83.6% (active) | -78.1% (active) | -57.4% (active) | -18.9% (active) | -24.5% (active) | 19.4% |
| COc1ccccc1NS(=O)(=O)c1cccc(C(=O)Nc2ccc(Br)cc2)c1 | 21.2% | 37.2% | 35.3% | 55.1% | 32.5% | 37.9% | 57.5% | 34.6% |
| COc1cc(C(=O)Nc2cc3c(cc2Oc2cc(C)cc(C)c2)C(=O)N(C)[C@@H](CC(=O)N(C)O)C(=O)N3)c(Br)c(OC)c1OC | 1.62% (active) | -30.2% (active) | -86.2% (active) | -2.61% (active) | -14.8% (active) | -35.5% (active) | -45.6% (active) | -28.6% (active) |
| CCOC(=O)Oc1c(OC)cc(C(=O)c2ccc(OC)c(O)c2OC)cc1OC | 43.8% | 40.1% | -47.4% (active) | 20.5% | 19.5% | 9.57% (active) | 39.7% | 25.7% |
| O=C(Nc1ccccc1)Nc1ccc2cc3ccc(NC(=O)Nc4ccccc4)cc3nc2c1 | -3.77% (active) | 86.2% | 21.9% | -62.7% (active) | 27.2% | -57.1% (active) | -28.9% (active) | 38.9% |
| Cn1cc(-c2csc(-c3c[nH]c4ccccc34)n2)c2ccnc(Cl)c21 | 18.4% | 93.8% | 75.7% | 41.7% | 30.3% | 59.4% | 92.4% | 58.9% |
| O=C1NN(C(=O)c2ccccc2)C(c2ccc(Cl)c(Cl)c2)=C/C1=C\c1ccc([N+](=O)[O-])cc1 | 76.7% | 52.4% | 86.5% | 42.9% | 83.6% | 90.7% | 44.6% | 51.7% |
| COc1cc2c(c(O)c1Cl)C(=O)c1c(O)cc(C[C@H](C)O)cc1[C@H]2[C@H]1c2cc(C[C@H](C)O)cc(O)c2C(=O)c2c1cc(OC)c(Cl)c2O | 10.5% | 17.2% | 11.3% | 17.8% | 7.74% (active) | 9.53% (active) | 25.9% | 11.2% |
| C=C1C(=O)O[C@H]2[C@H]1CC/C(CNC(=O)C(C)c1ccc(CC(C)C)cc1)=C\CC[C@@]1(C)O[C@@H]21 (some centres not stated) | -46.3% (active) | -39.5% (active) | 0.546% (active) | -59% (active) | 4.24% (active) | -87.8% (active) | -5.64% (active) | 57.8% |
| Cc1ccc(NC(=O)Cc2ccc(/C=C/C(=O)c3ncc[nH]3)cc2)cc1 | 38.9% | 48.9% | 28.7% | 11.7% | 14.5% | 8.97% (active) | 98% | 11.3% |

— PubChem BioAssay (NCI)
